# Screening data from PubChem.
# JMJD2A Tudor inh: blocks the human JMJD2A Tudor domain; AlphaScreen JMJD2A-Tudor / H3K4me3 peptide binding; Potency, µM (top dose mostly 114 µM), most hits filed as inhibitors; hit rate 4.4% among 390,000; AID 504339; further: nearly all actives have a fitted effect of over 50% in size
# Six1-Eya2 blk: inhibitors of human Six1/Eya2 interaction. Q15475+O00167. activity change, % (no concentration beside the values). hit rate 0.56% among 360,000. AlphaScreen GST-Six1/His-Eya2 binding, biochemical; hits give low values; in the data active means activity change below about -65%; inconclusive means mostly about -30% to -63%
#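 Homogeneous AlphaScreen proximity assay pairing GST-Six1 with His-tagged Eya2 (added as 5X mix: 250 nM and 500 nM) in 50 mM Tris pH 8.0, 300 mM NaCl, 1 mM TCEP. Glutathione donor and nickel acceptor beads; 1 h, 37 °C, dark.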
# BAZ2B block: inhibitors of human BAZ2B bromodomain | Q9UIF8 | AlphaScreen BAZ2B-H3K14Ac peptide displacement | Potency, µM (series often up to 114 µM), actives largely listed as inhibitors | hit rate 4.4% among 360,000 | AID 504333; further: nearly all actives have a fitted effect of over 60% in size
#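 AlphaScreen luminescence quantifies BAZ2B engagement of H3K14Ac peptide; the protein and biotinylated peptide are both at 50 nM final, buffer PBS pH 7.4 with 0.01% Tween-20, all steps at room temperature.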
# G9a inh: inhibitors of human histone lysine methyltransferase G9a; Q96KQ7; G9a H3K9 monomethylation, AlphaScreen, 2 h; Potency, µM (highest dose often 102 µM), hits mostly inhibitors; hit rate 8.8% among 350,000; AID 504332; further: nearly all actives have a fitted effect of over 75% in size
# Target sequence (Q96KQ7 913-1193 limits assumed): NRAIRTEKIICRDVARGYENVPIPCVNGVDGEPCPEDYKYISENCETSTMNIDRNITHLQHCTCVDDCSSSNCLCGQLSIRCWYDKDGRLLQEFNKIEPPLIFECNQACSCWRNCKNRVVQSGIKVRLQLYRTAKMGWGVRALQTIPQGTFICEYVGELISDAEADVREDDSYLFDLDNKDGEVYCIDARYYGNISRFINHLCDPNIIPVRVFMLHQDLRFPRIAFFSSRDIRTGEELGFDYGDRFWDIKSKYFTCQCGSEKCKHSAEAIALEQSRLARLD
#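 G9a (20 nM) was preincubated 15 min with compound, then reacted 2 h at room temperature with 500 nM biotin-H3K9 peptide and 20 µM SAM. Monomethyl-H3K9 detected by AlphaScreen using anti-H3K9me1 antibody.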
# HP1b binding inh: HP1-beta chromodomain-methylated histone interaction inhibition; P83916; AlphaScreen HP1-beta / biotin-H3K9me3 peptide binding; Potency, µM (top dose mostly 114 µM), hits mostly inhibitors; hit rate 0.56% among 390,000; further: nearly all actives have a fitted effect of over 70% in size
# Target sequence (P83916 whole entry, looked up): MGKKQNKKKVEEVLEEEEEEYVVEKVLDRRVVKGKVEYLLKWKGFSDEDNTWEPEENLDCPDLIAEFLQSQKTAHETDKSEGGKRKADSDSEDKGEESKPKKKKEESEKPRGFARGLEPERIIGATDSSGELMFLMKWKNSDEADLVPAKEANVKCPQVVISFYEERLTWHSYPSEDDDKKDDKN
#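 Compound inhibition of the preformed complex between 50 nM HP1-beta and 50 nM biotinylated H3K9me3 peptide was read by AlphaScreen. Buffer was PBS pH 7.4 with 0.01% Tween-20. Incubations ran 30 min at room temperature, with 10 ug/mL donor/acceptor beads.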
# CtBP-E1A inh: inhibitors of CtBP/E1A interaction; AlphaScreen GST-E1A/His-CtBP binding, 1536-well; hits give low values; activity change, % (test concentration not listed); hit rate 0.49% among 340,000; AID 651724; in the data active means activity change below about -65%; inconclusive means mostly about -30% to -63%
#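 Homogeneous bead-based format: GST-tagged E1A captured on glutathione donor beads, His-tagged CtBP on nickel acceptor beads; compounds precede bead addition by 2 h at 37 °C.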
# Hits are given with their value; n = inactive; u = inconclusive; x = not tested or not shown; ! = not active in a repeat; [ ] = remark or other dose. Most compounds without a hit are left out; they make up all but 10% or so of the library. Unless noted, the call rests on the fitted dose curve; in most records, active means well fitted inhibition curve with a large enough effect; inconclusive means small, poorly fitted or top-dose-only effect; inactive means no such curve, though single readings can be large or run the other way.
SMILES,JMJD2A Tudor inh,Six1-Eya2 blk,BAZ2B block,G9a inh,HP1b binding inh,CtBP-E1A inh
Cc1sc2nc(CN3CCOCC3)[nH]c(=S)c2c1C,n,n,n,39.8µM,n,n
COc1ccc(N2CCN(S(=O)(=O)c3ccc(-n4cnnn4)c(C)c3)CC2)cc1,n,n,n,7.08µM,n,n
Cn1cccc1Cc1nnc(SCC(=O)N2CCCCCC2)n1-c1ccc(F)cc1,n,n,n,50µM,n,n
Cc1cc(C(F)(F)F)nn1Cc1n[nH]c(=S)n1-c1ccc(Cl)cc1,n,n,n,1.6µM,n,n
O=C(CSc1cn[nH]n1)Nc1nc2ccccc2s1,n,n,n,39.8µM,n,n
CC(=O)N(C)c1ccc(N=Nc2c(C)[nH]n(C(N)=S)c2=O)cc1,n,n,n,n,n,n
COc1ccc(CN2CCNC(=O)C2CC(=O)O)cc1OC (centres undefined),n,n,n,u,n,n
COc1cc(NS(=O)(=O)c2ccc3oc(=O)c4ncn(C)c4c3c2)cc(OC)c1,n,x,n,n,n,x
CCCCN1C(=O)C(O)(CC(=O)c2ccc(C(C)(C)C)cc2)c2ccccc21 (centres undefined),n,x,n,n,n,x
O=C(Cc1cccs1)NCc1ccco1,n,n,n,n,n,n
COCC(=O)Nc1nc2n(n1)C(c1ccc(Cl)cc1)CC(c1ccc(OC)cc1)N2 (centres undefined),u,n,u,79µM,n,n
CC1(C)OC(=O)C2(Cc3ccc(Cl)cc3N3CCCCC32)C(=O)O1 (centres undefined),n,x,x,x,n,x
CC(C)c1ccc(C(=O)Nc2ccc(-c3nc4ccccc4s3)c(Cl)c2)cc1,n,x,n,n,n,x
O=C(Cc1cnn(-c2ccccc2)c1)c1ccc(O)c(O)c1O,u,n,u,12.6µM,u,n
COc1ccc(OC)c(N=c2ssnc2Cl)c1,u,n,25µM,1.1µM,u,n
COc1ccccc1N1CCN(c2nc3ccc(C)cc3nc2-n2nc(C)cc2C)CC1,n,x,n,n,n,x
N#Cc1c(NC(=O)CSc2nc(N)cc(=O)[nH]2)sc2c1CCCCCC2,n,n,n,45µM,n,n
CCC(=O)Oc1oc(-c2ccccc2)nc1C=Nc1ccc(C)cc1,n,n,n,u,n,n
O=C(CSc1nc(-c2ccc(F)cc2)nc2c1Cc1ccccc1O2)Nc1ccc(C(=O)O)cc1,10µM,n,7.94µM,u,u,n
CCOc1ccc(-c2nn(-c3ccccc3)cc2C2NC(=O)NC(C)=C2C(=O)OC(C)C)cc1C (centres undefined),u,x,n,n,n,x
CC(C)OCCCNCC(O)c1ccccc1 (centres undefined),20µM,n,79µM,u,u,n
Cn1cccc1/C=C1\SC(=Nc2cccc(O)c2)NC1=O,u,n,25.1µM,x,u,n
COc1ccc(-c2nnc(NC(=O)C3CCCN3S(=O)(=O)c3cccs3)o2)cc1 (centres undefined),u,u,50µM,n,n,n
Cc1cccc(OCCCn2c(CCNC(=O)C3CCCCC3)nc3ccccc32)c1,n,x,n,n,n,x
Cn1c2cc(C=O)sc2c2cnn(Cc3ccccc3F)c(=O)c21,n,x,x,x,x,x
SMILES,JMJD2A Tudor inh,Six1-Eya2 blk,BAZ2B block,G9a inh,HP1b binding inh,CtBP-E1A inh
O=C(NCCC1=CCCCC1)Nc1ccc2nsnc2c1,n,n,n,40µM,n,n
O=S(=O)(c1ccccc1)N1CCC2(CCN(c3ncccn3)CC2)CC1,x,x,x,n[12.7 µM],x,x
CCOC(=O)c1[nH]c(=O)[nH]c1CSc1nc(C)cc(C)n1,n,n,n,u,n,n
CCC(=O)N1CCc2cc(S(=O)(=O)Nc3cc(C)ccc3OC)ccc21,n,x,n,n,n,x
Cc1cccnc1CCNC(=O)CC1C(=O)NCCN1CC1CCCCC1 (centres undefined),n,n,n,40µM,n,n
CCC(=O)Nc1ccc(C)cc1-c1nc2ccccc2n(CC(=O)c2ccc(C)cc2)c1=O,n,x,n,u,n,x
O=C(N/N=C1\CC2CC=CC12)c1ccc(O)cc1 (centres undefined),n,n,x,n,n,n
CCCC(=O)NC(=S)c1c(C)n(C)n(-c2ccccc2)c1=O,n,n,n,44.7µM,n,n
CCCCN(C)CC(O)Cn1cc(/C=C/C(=O)c2ccc(OCC)cc2)c2ccccc21 (centres undefined),50µM,x,u,50µM!,u,x
CCc1ccccc1OCc1nc2ccc(S(=O)(=O)N3CCOCC3)cc2[nH]1,n,n,n,u,n,n
CN(C(=S)NC(=O)c1ccc(F)cc1)C1CCCCC1,n,n,n,n,n,n
CCC(Nc1ccc(OC)cc1)C(=O)N/N=C/c1ccc([N+](=O)[O-])cc1 (centres undefined),u,n,44.7µM,u,n,n
CSc1ncccc1C(=O)NNc1cc(Cl)ccc1Cl,n,n,n,44.7µM,n,n
Cc1ccc(N2C(=O)[C@@H]3[C@H](C2=O)C2c4ccccc4C=CN2[C@@H]3C(=O)c2ccco2)cc1 (some centres undefined),u,n,u,3.2µM,u,n
Cc1oc(/N=C/c2ccc(Cl)cc2)c(C#N)c1C,n,n,n,n,n,n
Cn1c(=O)[nH]c(=O)c2c1nc(NN)n2CCOc1ccccc1,u,u,n,11.2µM,n,n
COc1cc(OC)c(NC(=O)c2cc(CN3CCOCC3)on2)cc1Cl,n,x,n,n,u,x
CCN1/C(=C/c2cccc[n+]2C)Sc2ccc(OC)cc21,18µM,n,n,50µM,n,x
CCCN1CNc2c(c(=O)[nH]c(=S)n2CCc2ccc(Cl)cc2)C1,n,x,x,x,n,x
CCc1ccccc1NC(=O)CSc1ccsc1[N+](=O)[O-],u,n,50µM,u,n,n
CC(c1ccccc1)N1C(=O)/C(=C/c2ccncc2)SC1=S (centres undefined),16µM,n,16µM,28µM,u,x
O=C(O)c1cc(-c2ccc(N3CCOCC3)cc2)nn1-c1ccccc1Cl,u,n,x,56µM,n,n
Cc1ccc(C)c(/C(O)=C2\C(=O)C(=O)N(CCCn3ccnc3)C2c2cccnc2)c1 (centres undefined),56µM,n,79µM,u,n,n
COc1ccc(C2C(C#N)=C(N)Oc3n[nH]c(C)c32)cc1Cn1nc(C)c([N+](=O)[O-])c1C (centres undefined),n,n,n,10µM,n,n
C=CCn1c(CCNC(=O)c2cccs2)nnc1SCC(=O)c1ccc(Br)cc1,n,n,n,45µM,n,n
Cc1[nH]c(=O)[nH]c(=O)c1/C=N/NC(=O)[C@H](CC(C)C)NC(=O)OC(C)(C)C,n,n,n,u,n,n
CC(=O)C1=NN(c2ccccc2)C(c2cccs2)N1c1ccc(N(C)C)cc1 (centres undefined),14.1µM,u,44.7µM,28.2µM,u,u
COc1cccc(C2/C(=C(/O)c3ccc4c(c3)CC(C)O4)C(=O)C(=O)N2CCCn2ccnc2)c1 (centres undefined),n,n,n,50µM,n,n
